Measured values as given in PubChem BioAssay (NCI).
Compounds without any hit were thinned out: in the full panel of roughly 79,000, 15% have a hit. Activity calls are given as the source filed them. No stated cut-off is given here; in the data, active means growth inhibition above about 70%; inactive means the rest.

Tests used:
[1] = NCI Yeast Anticancer Drug Screen. Data for the rad52 strain (AID 147);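 further: 0% = growth of vehicle-treated control cultures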; details: S. cerevisiae rad52 mutant growth inhibition, active compounds read high
Summary of the method: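 Here a repair-compromised yeast strain receives each compound; its growth is then quantified and normalised to vehicle-only controls.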

[2] = NCI Yeast Anticancer Drug Screen. Data for the wt1 strain (AID 149);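 further: 0% = growth of vehicle-treated wt1 cultures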; details: S. cerevisiae wt1 strain (SPY 50644) growth inhibition, active compounds read high
Summary of the method: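 Each compound is tested on wt1 yeast and the loss of growth versus vehicle gives the inhibition value.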

[3] = NCI Yeast Anticancer Drug Screen. Data for the rad50EPP+ strain (AID 151);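 further: 0% = growth of vehicle-treated control cultures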; details: S. cerevisiae rad50 mutant strain, active compounds read high
Summary of the method: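 Read-out is yeast growth inhibition relative to vehicle; cells used were the rad50EPP+ strain.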

[4] = NCI Yeast Anticancer Drug Screen. Data for the mgt1 strain (AID 153); details: S. cerevisiae mgt1 mutant growth inhibition, active compounds read high
Summary of the method: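 Measured: inhibition of mgt1 yeast growth by compound, normalized to vehicle-treated cultures.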

[5] = NCI Yeast Anticancer Drug Screen. Data for the rad50 strain (AID 155);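 further: 0% = growth of vehicle-only cultures of the same strain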; details: S. cerevisiae rad50 strain growth inhibition, active compounds read high
Summary of the method: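 Vehicle-treated cultures provide the reference for the growth inhibition reported for compound-exposed, repair-deficient yeast.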

[6] = NCI Yeast Anticancer Drug Screen. Data for the mec2-1 strain (AID 157); details: S. cerevisiae mec2-1 strain, active compounds read high
Summary of the method: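 Using mec2-1 yeast: add compound, measure growth, express inhibition versus vehicle-treated cultures.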

[7] = NCI Yeast Anticancer Drug Screen. Data for the rad14 strain (AID 159);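 further: 0% = growth of vehicle-treated control cultures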; details: S. cerevisiae rad14 strain growth inhibition, active compounds read high
Summary of the method: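 Inhibition of growth is reported for a repair-deficient yeast mutant following compound treatment, calculated relative to cultures that received vehicle.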

[8] = NCI Yeast Anticancer Drug Screen. Data for the sgs1 mgt1 strain (AID 161);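 further: 0% = growth of cultures given vehicle only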; details: S. cerevisiae sgs1 mgt1 strain, active compounds read high
Summary of the method: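 Percent growth inhibition was derived by comparing compound-exposed mutant yeast with vehicle-exposed cultures. The strain carries alterations in DNA damage repair.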

[9] = NCI Yeast Anticancer Drug Screen. Data for the CLN2oe strain (AID 163);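 further: 0% = growth of vehicle-only control cultures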; details: S. cerevisiae CLN2oe strain, active compounds read high
Summary of the method: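 Whole-cell yeast growth assay. A strain engineered for altered cell-cycle control received compound, and inhibition relative to vehicle-treated cultures was recorded.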

[10] = NCI Yeast Anticancer Drug Screen. Data for the cln2 rad14 strain (AID 165);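 further: 0% = growth equal to vehicle treated cultures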; details: S. cerevisiae cln2 rad14 strain, active compounds read high
Summary of the method: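 Yeast strain cln2 rad14, bearing defects in cell cycle control and DNA repair, serves as the test system; values reflect growth inhibition compared with vehicle.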

[11] = NCI Yeast Anticancer Drug Screen. Data for the bub3 strain (AID 167); details: S. cerevisiae bub3 mutant strain, active compounds read high
Summary of the method: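 Mutant yeast screening strain plus compound; vehicle-treated cultures serve as the 0% inhibition reference.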

[12] = NCI Yeast Anticancer Drug Screen. Data for the wt2 strain (AID 169); details: S. cerevisiae wt2 strain growth inhibition, active compounds read high
Summary of the method: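 Treated yeast vs. vehicle-treated yeast: growth inhibition determined.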

[13] = NCI Yeast Anticancer Drug Screen. Data for the mlh1 strain (AID 171);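 further: 0% = growth of vehicle-treated control cultures of the same strain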; details: S. cerevisiae mlh1 strain growth inhibition, active compounds read high
Summary of the method: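 A yeast strain with a defined genetic lesion serves as the test organism. Cultures receive compound or vehicle, and growth is measured.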

[14] = NCI Yeast Anticancer Drug Screen. Data for the sgs1 strain (AID 173);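 further: 0% = growth of vehicle-only control cultures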; details: S. cerevisiae sgs1 mutant, active compounds read high
Summary of the method: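 A genetically defined yeast mutant is incubated with the test compound, and its growth is compared to that of the same strain given vehicle.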

[15] = NCI Yeast Anticancer Drug Screen. Data for the mlh1 rad18 strain (AID 175); details: S. cerevisiae mlh1 rad18 strain growth inhibition, active compounds read high
Summary of the method: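 Steps: expose repair-defective yeast to compound; measure growth; express inhibition against vehicle-treated controls.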

[16] = NCI Yeast Anticancer Drug Screen. Data for the rad18 strain (AID 177); details: S. cerevisiae rad18 mutant growth inhibition, active compounds read high
Summary of the method: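 Measured value is growth inhibition of a yeast strain bearing a DNA repair alteration, referenced to vehicle-treated cells.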

[17] = at 5.0 µM (retest, dose inferred, filed as 0.5)
[18] = at 50.0 µM (retest, dose inferred, filed as 5.0)

Measured: growth inhibition

O=[N+]([O-])c1cc(Cl)cnc1Br
active: [1]; at 11.0 µM 75% | [1]; at 33.0 µM 92% | [1]; at 100.0 µM 97% | [3]; at 3.7 µM 71% | [3]; at 11.0 µM 88% | [3]; at 33.0 µM 96% | [3]; at 100.0 µM 98% | [5]; at 11.0 µM 81% | [5]; at 33.0 µM 90% | [5]; [18] 82% | [5]; at 50.0 µM 88.5% | [5]; at 100.0 µM 98% | [6]; at 33.0 µM 85% | [6]; [18] 70% | [6]; at 50.0 µM 76.7% | [6]; at 100.0 µM 88% | [14]; at 100.0 µM 82% | [16]; at 100.0 µM 87%
inactive: [1]; at 1.2 µM 23% | [1]; at 3.7 µM 46% | [2]; at 1.2 µM 1% | [2]; at 3.7 µM 4% | [2]; at 11.0 µM 7% | [2]; at 33.0 µM 8% | [2]; at 100.0 µM 20% | [3]; at 1.2 µM 35% | [4]; at 1.2 µM 2% | [4]; at 3.7 µM 1% | [4]; at 11.0 µM 4% | [4]; at 33.0 µM 12% | [4]; at 100.0 µM 19% | [5]; at 1.2 µM 28% | [5]; at 3.7 µM 47% | [5]; [17] -49% | [6]; at 1.2 µM 6% | [6]; at 3.7 µM 43% | [6]; [17] 22% | [6]; at 11.0 µM 69% | [7]; at 1.2 µM 4% | [7]; at 3.7 µM 1% | [7]; at 11.0 µM 10% | [7]; at 33.0 µM 14% | [7]; at 100.0 µM 31% | [8]; [17] -50% | [8]; [18] -19% | [8]; at 50.0 µM 8.35% | [9]; at 1.2 µM -4% | [9]; at 3.7 µM -1% | [9]; at 11.0 µM 4% | [9]; at 33.0 µM 4% | [9]; at 100.0 µM 8% | [10]; [17] -56% | [10]; [18] -74% | [10]; at 50.0 µM 3.2% | [11]; at 1.2 µM -8% | [11]; at 3.7 µM -10% | [11]; [17] -74% | [11]; at 11.0 µM -6% | [11]; at 33.0 µM -2% | [11]; [18] -70% | [11]; at 50.0 µM -8.3% | [11]; at 100.0 µM 30% | [12]; at 1.2 µM 0% | [12]; at 3.7 µM 1% | [12]; at 11.0 µM 2% | [12]; at 33.0 µM 5% | [12]; at 100.0 µM 20% | [13]; at 1.2 µM 6% | [13]; at 3.7 µM 8% | [13]; at 11.0 µM 6% | [13]; at 33.0 µM 12% | [13]; at 100.0 µM 27% | [14]; at 1.2 µM 14% | [14]; at 3.7 µM 25% | [14]; at 11.0 µM 30% | [14]; at 33.0 µM 40% | [15]; [17] -109% | [15]; [18] -48% | [15]; at 50.0 µM 28.1% | [16]; at 1.2 µM 6% | [16]; at 3.7 µM 10% | [16]; at 11.0 µM 18% | [16]; at 33.0 µM 35%

NCCNCCNc1ccc(NCCNCCN)c2c1C(=O)c1c(O)ccc(O)c1C2=O
inactive: [1]; at 1.2 µM 34% | [1]; at 3.7 µM 48% | [2]; at 1.2 µM -49% | [2]; at 3.7 µM -2% | [2]; at 11.0 µM -4% | [2]; at 33.0 µM 0% | [2]; at 100.0 µM 12% | [3]; at 1.2 µM 9% | [3]; at 3.7 µM 36% | [3]; at 11.0 µM 69% | [3]; at 100.0 µM 69% | [4]; at 1.2 µM -2% | [4]; at 3.7 µM 0% | [4]; at 11.0 µM 1% | [4]; at 33.0 µM 7% | [4]; at 100.0 µM 19% | [5]; at 1.2 µM 17% | [5]; at 3.7 µM 49% | [5]; [17] 20% | [5]; [18] 66% | [6]; at 1.2 µM 27% | [6]; at 3.7 µM 1% | [6]; [17] 0% | [6]; at 11.0 µM -7% | [6]; at 33.0 µM 11% | [6]; [18] 45% | [6]; at 50.0 µM 0.2% | [6]; at 100.0 µM 31% | [7]; at 1.2 µM -4% | [7]; at 3.7 µM -2% | [7]; at 11.0 µM 0% | [7]; at 33.0 µM 5% | [7]; at 100.0 µM 15% | [8]; [17] -6% | [8]; [18] 8% | [8]; at 50.0 µM 15.1% | [9]; at 1.2 µM -10% | [9]; at 3.7 µM -7% | [9]; at 11.0 µM -10% | [9]; at 33.0 µM -9% | [9]; at 100.0 µM 40% | [10]; [17] 32% | [10]; [18] 34% | [10]; at 50.0 µM 7% | [11]; at 1.2 µM -4% | [11]; at 3.7 µM -11% | [11]; [17] 20% | [11]; at 11.0 µM -10% | [11]; at 33.0 µM -8% | [11]; [18] -1% | [11]; at 50.0 µM -1.95% | [11]; at 100.0 µM 20% | [12]; at 1.2 µM -3% | [12]; at 3.7 µM -3% | [12]; at 11.0 µM -3% | [12]; at 33.0 µM 14% | [12]; at 100.0 µM 53% | [13]; at 1.2 µM 0% | [13]; at 3.7 µM -2% | [13]; at 11.0 µM -1% | [13]; at 33.0 µM -1% | [13]; at 100.0 µM 16% | [14]; at 1.2 µM 1% | [14]; at 3.7 µM 4% | [14]; at 11.0 µM 2% | [14]; at 33.0 µM 13% | [14]; at 100.0 µM 25% | [15]; [17] 11% | [15]; [18] 0% | [15]; at 50.0 µM 16.5% | [16]; at 1.2 µM 4% | [16]; at 3.7 µM 2% | [16]; at 11.0 µM 9% | [16]; at 33.0 µM 22% | [16]; at 100.0 µM 48%
active: [1]; at 11.0 µM 91% | [1]; at 33.0 µM 93% | [1]; at 100.0 µM 85% | [3]; at 33.0 µM 84% | [5]; at 11.0 µM 82% | [5]; at 33.0 µM 88% | [5]; at 50.0 µM 87.7% | [5]; at 100.0 µM 84%
